According to publication PMC7862700, “An all-to-all approach to the identification of sequence-specific readers for epigenetic DNA modifications on cytosine”:

Tests used:
Assay in all cases: DAPPL (digital affinity profiling via proximity ligation, sequencing); 10 mM Tris-HCl pH 7.5, 50 mM NaCl, 1 mM DTT, 4% glycerol, room temperature, 30 min; GST-TFs on glutathione beads, 16-mer random dsDNA library, 0.1% formaldehyde crosslink after washing; high values mean tight binding
[1] = target: T1, FLI1 (Homo sapiens, UniProt Q01543 1-452); details: protein: recombinant; tags: N-terminal GST; dsDNA, one strand shown
T1 sequence: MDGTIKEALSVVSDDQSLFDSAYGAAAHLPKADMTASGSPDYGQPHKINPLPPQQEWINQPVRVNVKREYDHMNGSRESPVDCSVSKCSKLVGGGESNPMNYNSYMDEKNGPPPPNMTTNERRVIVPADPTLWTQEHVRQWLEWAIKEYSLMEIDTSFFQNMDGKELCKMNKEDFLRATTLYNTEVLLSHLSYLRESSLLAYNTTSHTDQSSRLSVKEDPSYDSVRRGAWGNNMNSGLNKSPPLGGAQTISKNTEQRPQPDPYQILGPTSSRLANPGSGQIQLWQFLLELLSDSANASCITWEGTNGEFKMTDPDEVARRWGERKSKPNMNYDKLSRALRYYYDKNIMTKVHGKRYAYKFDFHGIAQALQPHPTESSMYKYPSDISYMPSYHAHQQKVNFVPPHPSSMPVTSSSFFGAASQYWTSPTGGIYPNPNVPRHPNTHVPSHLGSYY
Method in brief: (§1)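 Pools of DNA-barcoded human transcription factors, expressed in yeast as GST fusions on glutathione beads and combined with a tag-only sample, were incubated with 200 nmole of a 16-mer random double-stranded DNA library. Incubation took 30 min at room temperature in Tris/NaCl/DTT/glycerol buffer and was followed by washing, 0.1% formaldehyde crosslinking, proximity ligation (BsaI/T4 ligase, 1 h, 37 °C), PCR amplification and sequencing on an Illumina NextSeq500. Binding signal is the ratio of a hexamer's read frequency for a factor to its frequency for the tag-only sample.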

[2] = target: T2, ELK1 (Homo sapiens, UniProt P19419 1-428); details: protein: recombinant; tags: N-terminal GST; dsDNA, one strand shown
T2 sequence: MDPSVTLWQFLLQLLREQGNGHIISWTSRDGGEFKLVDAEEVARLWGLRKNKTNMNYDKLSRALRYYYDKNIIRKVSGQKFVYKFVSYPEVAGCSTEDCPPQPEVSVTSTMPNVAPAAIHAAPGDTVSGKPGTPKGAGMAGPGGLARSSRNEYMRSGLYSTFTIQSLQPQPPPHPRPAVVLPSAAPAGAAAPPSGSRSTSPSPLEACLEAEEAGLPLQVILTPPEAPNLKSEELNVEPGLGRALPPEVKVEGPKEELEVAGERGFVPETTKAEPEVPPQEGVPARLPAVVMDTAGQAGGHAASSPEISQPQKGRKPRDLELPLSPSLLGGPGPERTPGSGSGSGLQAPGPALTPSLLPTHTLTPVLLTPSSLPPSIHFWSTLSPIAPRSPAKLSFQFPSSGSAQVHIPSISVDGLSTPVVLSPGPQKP
Method in brief: as §1

[3] = target: T3, GABPA (Homo sapiens, UniProt Q06546 1-454); details: protein: recombinant; tags: N-terminal GST; dsDNA, one strand shown
T3 sequence: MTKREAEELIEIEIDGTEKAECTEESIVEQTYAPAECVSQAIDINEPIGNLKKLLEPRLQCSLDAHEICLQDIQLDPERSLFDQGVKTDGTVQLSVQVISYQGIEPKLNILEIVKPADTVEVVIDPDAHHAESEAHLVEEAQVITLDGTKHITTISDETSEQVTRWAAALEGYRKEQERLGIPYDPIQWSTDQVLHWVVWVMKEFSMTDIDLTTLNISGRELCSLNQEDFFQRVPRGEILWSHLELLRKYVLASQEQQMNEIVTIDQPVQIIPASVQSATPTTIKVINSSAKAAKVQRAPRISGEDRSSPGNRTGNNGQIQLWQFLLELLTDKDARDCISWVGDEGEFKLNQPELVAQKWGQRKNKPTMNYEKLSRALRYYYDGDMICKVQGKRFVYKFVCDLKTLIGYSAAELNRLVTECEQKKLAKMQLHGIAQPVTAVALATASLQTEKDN
Method in brief: as §1

[4] = target: T4, ERG (Homo sapiens, UniProt P11308 1-479); details: protein: recombinant; tags: N-terminal GST; dsDNA, one strand shown
T4 sequence: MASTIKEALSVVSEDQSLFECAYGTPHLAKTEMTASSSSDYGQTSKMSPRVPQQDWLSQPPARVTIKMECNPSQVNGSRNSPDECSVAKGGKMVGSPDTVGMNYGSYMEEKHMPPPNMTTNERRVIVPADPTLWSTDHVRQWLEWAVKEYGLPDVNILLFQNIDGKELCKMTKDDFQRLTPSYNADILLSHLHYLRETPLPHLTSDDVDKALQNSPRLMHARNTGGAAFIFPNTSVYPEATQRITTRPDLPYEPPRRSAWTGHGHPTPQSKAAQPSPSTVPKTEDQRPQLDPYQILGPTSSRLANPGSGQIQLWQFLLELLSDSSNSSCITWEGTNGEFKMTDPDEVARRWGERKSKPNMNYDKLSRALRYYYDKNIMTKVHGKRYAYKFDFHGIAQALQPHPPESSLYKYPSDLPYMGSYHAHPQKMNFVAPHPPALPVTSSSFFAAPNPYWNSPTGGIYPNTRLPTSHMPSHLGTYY
Method in brief: as §1

[5] = target: ELF1 (Homo sapiens, UniProt P32519 1-619); details: protein: recombinant; tags: N-terminal GST; dsDNA, one strand shown
ELF1, sequence (P32519 whole entry): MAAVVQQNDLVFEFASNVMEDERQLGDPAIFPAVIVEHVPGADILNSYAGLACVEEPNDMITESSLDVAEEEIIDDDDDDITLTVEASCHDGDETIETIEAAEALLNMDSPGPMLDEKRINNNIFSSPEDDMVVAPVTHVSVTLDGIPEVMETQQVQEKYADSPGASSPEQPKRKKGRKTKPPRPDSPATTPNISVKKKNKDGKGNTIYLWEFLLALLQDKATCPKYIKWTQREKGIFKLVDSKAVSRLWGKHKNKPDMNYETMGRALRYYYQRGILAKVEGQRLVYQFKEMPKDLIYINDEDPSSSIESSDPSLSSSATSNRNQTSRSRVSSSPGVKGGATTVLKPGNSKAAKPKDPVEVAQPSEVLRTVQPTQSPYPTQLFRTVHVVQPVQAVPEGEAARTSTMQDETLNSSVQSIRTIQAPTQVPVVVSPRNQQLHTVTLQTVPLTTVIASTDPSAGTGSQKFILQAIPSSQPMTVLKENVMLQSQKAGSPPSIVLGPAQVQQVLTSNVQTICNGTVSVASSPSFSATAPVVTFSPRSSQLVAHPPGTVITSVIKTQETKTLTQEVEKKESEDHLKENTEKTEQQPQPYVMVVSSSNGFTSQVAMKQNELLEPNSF
Method in brief: as §1

[6] = target: T5, EHF (Homo sapiens, UniProt Q9NZC4 1-300); details: protein: recombinant; tags: N-terminal GST; dsDNA, one strand shown
T5 sequence: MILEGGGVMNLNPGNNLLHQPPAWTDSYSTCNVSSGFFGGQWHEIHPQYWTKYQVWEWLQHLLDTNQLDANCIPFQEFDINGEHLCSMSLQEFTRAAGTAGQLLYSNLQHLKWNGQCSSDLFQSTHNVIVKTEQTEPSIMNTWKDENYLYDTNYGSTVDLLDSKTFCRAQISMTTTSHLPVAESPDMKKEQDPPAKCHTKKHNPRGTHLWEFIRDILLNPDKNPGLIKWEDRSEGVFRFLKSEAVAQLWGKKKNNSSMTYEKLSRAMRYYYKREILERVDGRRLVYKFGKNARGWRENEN
Method in brief: as §1

[7] = target: SPI1 (Homo sapiens, UniProt P17947 1-270); details: protein: recombinant; tags: N-terminal GST; dsDNA, one strand shown
Method in brief: as §1

[8] = target: SPIB (Homo sapiens, UniProt Q01892 1-262); details: protein: recombinant; tags: N-terminal GST; dsDNA, one strand shown
SPIB, sequence (Q01892 whole entry): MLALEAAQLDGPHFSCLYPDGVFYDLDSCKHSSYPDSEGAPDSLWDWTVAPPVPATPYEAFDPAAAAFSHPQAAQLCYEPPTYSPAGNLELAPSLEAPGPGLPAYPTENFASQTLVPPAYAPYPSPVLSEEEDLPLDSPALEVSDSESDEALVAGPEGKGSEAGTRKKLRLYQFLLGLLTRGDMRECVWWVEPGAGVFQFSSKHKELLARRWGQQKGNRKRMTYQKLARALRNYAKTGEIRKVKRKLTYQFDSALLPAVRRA
Method in brief: as §1

[9] = target: T6, ELK3 (Homo sapiens, UniProt P41970 1-407); details: protein: recombinant; tags: N-terminal GST; dsDNA, one strand shown
T6 sequence: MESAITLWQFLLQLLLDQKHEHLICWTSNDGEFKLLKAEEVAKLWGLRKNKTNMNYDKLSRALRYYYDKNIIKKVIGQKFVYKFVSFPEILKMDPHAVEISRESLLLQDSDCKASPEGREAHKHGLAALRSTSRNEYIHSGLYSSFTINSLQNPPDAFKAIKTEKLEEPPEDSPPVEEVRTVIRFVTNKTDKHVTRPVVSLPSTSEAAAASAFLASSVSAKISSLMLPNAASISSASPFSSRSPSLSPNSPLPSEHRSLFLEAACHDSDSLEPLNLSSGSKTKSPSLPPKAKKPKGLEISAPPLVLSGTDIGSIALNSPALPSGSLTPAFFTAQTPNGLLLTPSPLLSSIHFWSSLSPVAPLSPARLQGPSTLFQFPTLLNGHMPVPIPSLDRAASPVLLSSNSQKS
Method in brief: as §1

[10] = target: T7, FEV (Homo sapiens, UniProt Q99581 1-238); details: protein: recombinant; tags: N-terminal GST; dsDNA, one strand shown
T7 sequence: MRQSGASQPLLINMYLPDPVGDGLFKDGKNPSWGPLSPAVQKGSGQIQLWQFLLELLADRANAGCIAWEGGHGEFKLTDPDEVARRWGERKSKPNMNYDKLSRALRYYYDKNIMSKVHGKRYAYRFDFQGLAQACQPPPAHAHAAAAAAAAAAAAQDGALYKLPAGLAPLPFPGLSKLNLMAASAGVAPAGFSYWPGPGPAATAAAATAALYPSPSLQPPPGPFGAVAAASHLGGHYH
Method in brief: as §1

[11] = target: ETV5 (Homo sapiens, UniProt P41161 1-510); details: protein: recombinant; tags: N-terminal GST; dsDNA, one strand shown
ETV5, sequence (P41161 whole entry): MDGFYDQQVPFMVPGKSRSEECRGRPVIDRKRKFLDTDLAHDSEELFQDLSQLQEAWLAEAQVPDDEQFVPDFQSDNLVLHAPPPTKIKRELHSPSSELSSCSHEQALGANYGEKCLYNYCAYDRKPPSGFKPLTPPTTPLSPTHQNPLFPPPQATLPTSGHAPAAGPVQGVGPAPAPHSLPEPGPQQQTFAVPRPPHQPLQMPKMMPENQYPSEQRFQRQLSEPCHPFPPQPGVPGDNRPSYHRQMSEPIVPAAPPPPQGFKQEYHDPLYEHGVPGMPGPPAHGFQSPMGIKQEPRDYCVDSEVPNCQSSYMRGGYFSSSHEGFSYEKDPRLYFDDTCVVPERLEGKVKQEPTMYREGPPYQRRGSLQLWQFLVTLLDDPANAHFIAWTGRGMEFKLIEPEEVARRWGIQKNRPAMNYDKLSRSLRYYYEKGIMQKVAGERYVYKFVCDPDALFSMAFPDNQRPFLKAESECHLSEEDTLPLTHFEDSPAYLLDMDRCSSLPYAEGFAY
Method in brief: as §1

[12] = target: HSF1 (Homo sapiens, UniProt Q00613 1-529); details: protein: recombinant; tags: N-terminal GST; chain copies: 3; dsDNA, one strand shown
HSF1, sequence (Q00613 whole entry): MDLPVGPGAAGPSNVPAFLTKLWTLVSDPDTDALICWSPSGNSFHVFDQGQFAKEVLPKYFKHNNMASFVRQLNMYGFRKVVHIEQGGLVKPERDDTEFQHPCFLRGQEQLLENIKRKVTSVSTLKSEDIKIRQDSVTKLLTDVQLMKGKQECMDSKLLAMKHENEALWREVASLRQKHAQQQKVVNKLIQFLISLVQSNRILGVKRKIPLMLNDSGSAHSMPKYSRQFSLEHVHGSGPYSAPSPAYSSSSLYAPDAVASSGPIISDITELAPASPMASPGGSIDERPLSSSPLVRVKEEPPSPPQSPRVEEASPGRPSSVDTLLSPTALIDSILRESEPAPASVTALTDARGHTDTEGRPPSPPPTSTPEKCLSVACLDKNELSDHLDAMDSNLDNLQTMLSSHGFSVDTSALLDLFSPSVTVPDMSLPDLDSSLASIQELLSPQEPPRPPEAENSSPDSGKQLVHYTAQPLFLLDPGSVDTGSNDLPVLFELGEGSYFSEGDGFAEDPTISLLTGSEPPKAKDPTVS
Method in brief: as §1

[13] = target: T8, SPIC (Homo sapiens, UniProt Q8N5J4 1-248); details: protein: recombinant; tags: N-terminal GST; dsDNA, one strand shown
T8 sequence: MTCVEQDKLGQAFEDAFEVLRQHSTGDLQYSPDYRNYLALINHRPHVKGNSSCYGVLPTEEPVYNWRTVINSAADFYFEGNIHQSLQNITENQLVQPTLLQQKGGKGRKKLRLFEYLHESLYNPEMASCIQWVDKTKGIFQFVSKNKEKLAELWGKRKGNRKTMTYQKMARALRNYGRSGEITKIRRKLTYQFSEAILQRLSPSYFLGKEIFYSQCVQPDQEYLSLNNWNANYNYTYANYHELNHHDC
Method in brief: as §1

[14] = target: ELF4 (Homo sapiens, UniProt Q99607 1-663); details: protein: recombinant; tags: N-terminal GST; dsDNA, one strand shown
ELF4, sequence (Q99607 whole entry): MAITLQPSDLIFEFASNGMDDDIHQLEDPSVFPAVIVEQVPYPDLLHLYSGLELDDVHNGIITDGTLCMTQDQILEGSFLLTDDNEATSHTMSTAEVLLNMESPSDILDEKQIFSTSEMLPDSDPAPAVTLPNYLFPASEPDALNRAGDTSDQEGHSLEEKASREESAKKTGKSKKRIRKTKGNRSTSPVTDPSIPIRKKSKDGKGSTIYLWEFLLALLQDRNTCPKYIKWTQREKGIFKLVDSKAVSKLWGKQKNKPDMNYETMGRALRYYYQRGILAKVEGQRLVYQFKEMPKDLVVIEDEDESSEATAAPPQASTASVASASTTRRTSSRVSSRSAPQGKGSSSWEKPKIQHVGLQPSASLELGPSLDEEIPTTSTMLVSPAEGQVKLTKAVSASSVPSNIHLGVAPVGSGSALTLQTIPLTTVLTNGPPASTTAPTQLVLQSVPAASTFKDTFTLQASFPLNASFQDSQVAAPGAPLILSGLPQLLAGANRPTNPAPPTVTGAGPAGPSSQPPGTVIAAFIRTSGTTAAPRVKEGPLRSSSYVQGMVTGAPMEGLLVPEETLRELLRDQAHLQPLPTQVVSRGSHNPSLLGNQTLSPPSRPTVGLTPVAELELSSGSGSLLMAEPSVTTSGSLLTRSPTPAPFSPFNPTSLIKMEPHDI
Method in brief: as §1

[15] = target: T9, ELK4 (Homo sapiens, UniProt P28324-2 1-405); details: protein: recombinant; tags: N-terminal GST; dsDNA, one strand shown
T9 sequence: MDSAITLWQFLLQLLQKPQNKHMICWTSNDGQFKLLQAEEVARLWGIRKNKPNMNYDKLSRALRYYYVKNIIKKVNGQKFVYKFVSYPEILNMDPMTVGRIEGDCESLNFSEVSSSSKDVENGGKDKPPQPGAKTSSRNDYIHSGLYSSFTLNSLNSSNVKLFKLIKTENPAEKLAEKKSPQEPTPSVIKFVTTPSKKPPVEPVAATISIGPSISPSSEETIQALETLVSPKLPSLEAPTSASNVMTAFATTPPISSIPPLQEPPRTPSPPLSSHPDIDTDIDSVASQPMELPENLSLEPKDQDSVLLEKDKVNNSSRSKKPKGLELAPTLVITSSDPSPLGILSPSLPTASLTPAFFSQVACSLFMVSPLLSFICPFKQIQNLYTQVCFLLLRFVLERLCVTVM
Method in brief: as §1

[16] = target: T10, ETV2 (Homo sapiens, UniProt O00321 1-342); details: protein: recombinant; tags: N-terminal GST; dsDNA, one strand shown
T10 sequence: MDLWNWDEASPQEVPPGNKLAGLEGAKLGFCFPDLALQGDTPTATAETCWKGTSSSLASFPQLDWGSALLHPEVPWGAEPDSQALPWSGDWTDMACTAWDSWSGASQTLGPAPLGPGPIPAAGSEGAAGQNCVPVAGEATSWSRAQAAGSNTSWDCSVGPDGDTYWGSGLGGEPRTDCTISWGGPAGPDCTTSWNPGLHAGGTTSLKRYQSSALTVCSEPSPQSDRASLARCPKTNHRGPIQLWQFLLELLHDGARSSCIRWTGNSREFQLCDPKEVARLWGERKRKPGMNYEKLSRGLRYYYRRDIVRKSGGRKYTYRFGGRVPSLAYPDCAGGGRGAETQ
Method in brief: as §1

[17] = target: T11, ELF3 (Homo sapiens, UniProt P78545 1-371); details: protein: recombinant; tags: N-terminal GST; dsDNA, one strand shown
T11 sequence: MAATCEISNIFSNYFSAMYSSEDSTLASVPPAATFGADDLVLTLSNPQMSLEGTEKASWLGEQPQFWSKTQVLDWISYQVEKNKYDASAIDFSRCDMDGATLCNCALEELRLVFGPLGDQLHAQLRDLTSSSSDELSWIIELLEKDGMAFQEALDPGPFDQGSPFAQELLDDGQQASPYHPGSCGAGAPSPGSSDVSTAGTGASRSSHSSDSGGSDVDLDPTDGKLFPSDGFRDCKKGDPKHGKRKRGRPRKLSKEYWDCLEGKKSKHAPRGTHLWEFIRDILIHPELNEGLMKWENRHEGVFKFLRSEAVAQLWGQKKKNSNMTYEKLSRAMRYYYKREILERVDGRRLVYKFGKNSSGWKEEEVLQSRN
Method in brief: as §1

[18] = target: CRX (Homo sapiens, UniProt O43186 1-299); details: protein: recombinant; tags: N-terminal GST; dsDNA, one strand shown
CRX, sequence (O43186 whole entry): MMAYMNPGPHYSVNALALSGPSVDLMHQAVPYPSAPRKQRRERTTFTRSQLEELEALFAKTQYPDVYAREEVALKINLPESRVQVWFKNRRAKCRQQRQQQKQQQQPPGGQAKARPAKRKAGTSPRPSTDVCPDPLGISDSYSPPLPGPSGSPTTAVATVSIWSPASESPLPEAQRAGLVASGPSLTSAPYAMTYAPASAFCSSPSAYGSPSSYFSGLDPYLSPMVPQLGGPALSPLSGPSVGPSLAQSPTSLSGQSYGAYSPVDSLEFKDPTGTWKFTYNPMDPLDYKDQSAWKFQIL
Method in brief: as §1

[19] = target: ETV1 (Homo sapiens, UniProt P50549 1-477); details: protein: recombinant; tags: N-terminal GST; dsDNA, one strand shown
ETV1, sequence (P50549 whole entry): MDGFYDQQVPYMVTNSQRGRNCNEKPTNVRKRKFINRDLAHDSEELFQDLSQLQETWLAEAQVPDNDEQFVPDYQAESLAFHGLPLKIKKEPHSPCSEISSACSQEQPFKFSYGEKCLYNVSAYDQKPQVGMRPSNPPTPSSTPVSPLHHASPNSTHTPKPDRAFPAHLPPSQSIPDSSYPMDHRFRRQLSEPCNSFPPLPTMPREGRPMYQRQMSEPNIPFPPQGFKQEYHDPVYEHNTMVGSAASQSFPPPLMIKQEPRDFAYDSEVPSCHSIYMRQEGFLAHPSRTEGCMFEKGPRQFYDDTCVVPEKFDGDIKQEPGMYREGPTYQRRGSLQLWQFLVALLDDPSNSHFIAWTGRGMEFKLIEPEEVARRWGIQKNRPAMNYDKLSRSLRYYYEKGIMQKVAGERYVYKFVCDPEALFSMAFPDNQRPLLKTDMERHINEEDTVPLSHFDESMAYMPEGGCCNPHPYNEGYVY
Method in brief: as §1

Sequence: TATCCA
- binding signal [1]: 1.3 fold enrichment (6-mer frequency, TF over GST control)
- binding signal [2]: 1.36 fold enrichment (6-mer frequency, TF over GST control)
- binding signal [3]: 1.3 fold enrichment (6-mer frequency, TF over GST control)
- binding signal [4]: 1.22 fold enrichment (6-mer frequency, TF over GST control)
- binding signal [5]: 1.29 fold enrichment (6-mer frequency, TF over GST control)
- binding signal [6]: 1.26 fold enrichment (6-mer frequency, TF over GST control)
- binding signal [7]: 1.27 fold enrichment (6-mer frequency, TF over GST control)
- binding signal [8]: 1.36 fold enrichment (6-mer frequency, TF over GST control)
- binding signal [9]: 1.37 fold enrichment (6-mer frequency, TF over GST control)
- binding signal [10]: 1.29 fold enrichment (6-mer frequency, TF over GST control)
- binding signal [11]: 1.27 fold enrichment (6-mer frequency, TF over GST control)
- binding signal [12]: 1.49 fold enrichment (6-mer frequency, TF over GST control)
- binding signal [13]: 1.4 fold enrichment (6-mer frequency, TF over GST control)
- binding signal [14]: 1.29 fold enrichment (6-mer frequency, TF over GST control)
- binding signal [15]: 1.33 fold enrichment (6-mer frequency, TF over GST control)
- binding signal [16]: 1.37 fold enrichment (6-mer frequency, TF over GST control)
- binding signal [17]: 1.31 fold enrichment (6-mer frequency, TF over GST control)
- binding signal [18]: 1.75 fold enrichment (6-mer frequency, TF over GST control)
- binding signal [19]: 1.27 fold enrichment (6-mer frequency, TF over GST control)
